# Measured values as given in PubChem BioAssay AID865 (The Scripps Research Institute Molecular Screening Center, 2007).
# The list shows a part of the results. A number with no mark means an inactive call.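 Rule for the calls: active = activation above the screen-wide mean activation plus 3 SD (cut at about 8% in these data); inactive = the rest.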
# Assay: activators of NFAT-driven beta-lactamase reporter, confirmation, counter-screen for GALR2 agonist project, CHO NFAT-bla cells, FRET readout (AID 865);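 note: 0% = DMSO with PBS wells and 100% = thapsigargin positive control wells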
# Conditions: at 5.6 µM, stronger effect = higher value
compound,measurement,value
Cc1cccc(N2C(=O)NC(=O)/C(=C\c3cnn(-c4ccccc4)c3)C2=O)c1,activation,0.39%
